The source of these data is PubChem BioAssay AID1792 (The Scripps Research Institute Molecular Screening Center, 2009).

Structures are written as SMILES. About 130 (0.81%) of roughly 16,000 compounds were called active. This excerpt belongs to a sample that is enriched for actives. Values without a mark were called inactive. Cut-off read from the data, not from the text of the source: active = inhibition above about 75%; inactive = the rest.

In this assay the target is NADPH oxidase 1 (Homo sapiens) (UniProt Q9Y5S8). Nature of the assay: inhibitors of human NADPH oxidase 1 (Nox1) (AID 1792). The note with it: HT29 cells, luminol chemiluminescence ROS; at 6.7 µM; stronger effect = higher value.
Sequence of NADPH oxidase 1 (Homo sapiens) (Q9Y5S8 whole entry, looked up): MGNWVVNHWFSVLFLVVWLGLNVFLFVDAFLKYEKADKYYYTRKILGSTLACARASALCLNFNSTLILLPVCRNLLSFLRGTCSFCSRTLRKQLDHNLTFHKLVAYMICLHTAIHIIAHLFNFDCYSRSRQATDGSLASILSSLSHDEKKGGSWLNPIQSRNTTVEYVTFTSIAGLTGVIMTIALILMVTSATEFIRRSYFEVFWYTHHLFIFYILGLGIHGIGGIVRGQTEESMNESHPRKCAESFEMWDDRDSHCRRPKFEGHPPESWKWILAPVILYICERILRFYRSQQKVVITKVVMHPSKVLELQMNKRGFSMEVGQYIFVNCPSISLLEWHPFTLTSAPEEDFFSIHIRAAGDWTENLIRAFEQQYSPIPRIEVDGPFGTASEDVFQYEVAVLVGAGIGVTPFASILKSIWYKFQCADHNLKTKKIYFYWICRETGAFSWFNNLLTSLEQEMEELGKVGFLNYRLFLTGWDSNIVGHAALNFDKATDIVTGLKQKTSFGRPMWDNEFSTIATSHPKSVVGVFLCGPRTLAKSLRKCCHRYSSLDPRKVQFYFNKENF
By inhibition is commonly meant the relative decrease from the control value, in per cent. With `COc1ccc(/C(C)=N/Nc2c([N+](=O)[O-])cc(C(F)(F)F)cc2[N+](=O)[O-])cc1CC#N`, the inhibition is -38.4%.
Consider `Cc1nn(-c2ccccc2)nc1C(=O)Nc1nnc(C2CC2)s1`, for which the inhibition was -13.2%.
Under `NNC(=O)CC1C(=O)NCCN1Cc1c(Cl)cccc1Cl` (stereo unspecified) stands 14.9%; under `O=C1C=C(NNc2ccccc2)CCC1`, -9.52%.
`COC(=O)c1cc(OC)c(OC)cc1NS(=O)(=O)c1ccsc1C(=O)OC`: the inhibition is -24.8%.
Under `O=C(NCc1ccc2c(c1)OCO2)c1cccc2c1OCCCO2` stands -22.4%; under `COc1ccc(-c2nnc(SCC(O)C(F)(F)F)n2-c2cccc(OC)c2)cc1` (stereo unspecified), -65.7%.
Regarding `Cc1onc(-c2ccccc2)c1C(=O)Sc1ccc(C(F)(F)F)cn1`, the inhibition is -30.5%.
Regarding `COc1cc(C=C(C#N)C#N)cc(OC(C)=O)c1OC(C)=O`, the inhibition was 93.6% (active).
As for `O=S(=O)(c1ccc(Cl)cc1)n1nccc1/C=C/c1cccs1`, the inhibition was -18.9%.
Take `N#C/C(=C\c1sccc1Oc1ccccc1)S(=O)(=O)c1ccc(C(F)(F)F)cn1`: the inhibition was -16.5%.
Consider `CC(=O)Nc1ccc(NC(=O)c2cc(C)ccc2[N+](=O)[O-])c(C)c1`, for which the inhibition was -28.7%.
As for `O=C1OC2(CCCCC2)OC1c1ccccc1` (stereo unspecified), the figure is -30.5%.
As for `COc1ccc2c(OC(C)=O)coc2c1`, the figure is -103%.
As for `CC1=CC(=O)C(CCC2=CC(=O)C(C)=CC2=O)=CC1=O`, the inhibition was 87.8% (active).
As for `CCOC(=O)/C(C#N)=C/c1ccc(-c2nccs2)cc1C(C)(C)C`, the figure is 8.33%; as for `NNC(=O)c1ccc(Cl)cc1Cl`, -29.6%.
Take `COC(=O)c1cccc(CSc2ncccc2C(=O)O)c1`: the inhibition is -48.1%.
Under `O=C(c1ccccc1I)c1c[nH]c2ccccc12` stands 13.6%; under `Cc1ccc(CC(=O)c2cccnc2)cc1`, 13.9%; under `Cc1nn2c(=O)c3c4c(sc3nc2[nH]c1=O)CCCC4`, -87%.
Under `O=C(CSC1=NCCc2ccccc21)Nc1ccc(F)cc1F` stands 0%; under `CN(Cc1nnc(-c2ccc3ccccc3c2)o1)c1nnc(C(F)(F)F)s1`, 10.6%.
Under `O=C(Cn1c(=Nc2ccc(F)cc2)oc2ccccc2c1=O)c1ccccc1` stands -0.92%.
On to `Cc1nn(C)c(C)c1Sc1nccc(-c2cccnc2)n1`, for which the inhibition was 17.5%.
Under `COc1ccc(NC(=S)Nc2ccc(OC)cc2)cc1` stands 3.7%; under `CCCCC#Cc1cncc(C(=O)NNC(=O)Nc2ccc(Cl)cc2)c1`, 11.2%.
For `Fc1ccc(NC(=S)N2CCN=C2Nc2ccc(F)cc2)cc1`, the inhibition is -49.7%.
Under `CCOC(=O)/C(C#N)=C/N/S(C)=N/N=C/c1ccc(N(C)C)cc1` (stereo unspecified) stands 3.26%.
Turning to `CN(C)c1ccc(C=Nc2ccc(S(N)(=O)=O)cc2)cc1`, the inhibition is -7.18%.
Under `CC(=O)NC(Cc1c[nH]c2ccccc12)C(=O)O` (stereo unspecified) stands -15.3%.
On to `Nc1c(-c2nnc(SCC(=O)c3ccccc3)o2)cnn1-c1ccccc1`, for which the inhibition was 26.2%.
Under `Cc1ccc(C(=O)N2CCN(c3cccc4[nH]ccc34)CC2)cc1` stands 76% (active); under `N#CCc1ccc(NC(=O)c2ccccc2C(=O)Nc2ccc(CC#N)cc2)cc1`, -21.7%; under `CSc1nc(-n2nc(C)cc2C)nc(-c2ccco2)c1C#N`, -107%.
As for `N#Cc1cncc(Br)c1`, the figure is -66.5%.
As for `N#Cc1nccnc1N1CCN(C(=O)c2ccccc2)CC1`, the figure is -2.33%; as for `Cc1ccc2sc(NC(=O)NC(=O)c3c(Cl)cccc3Cl)nc2c1`, -14.9%; as for `CC(=O)Nc1ccc(F)cc1F`, -7.89%.
As to `CSc1sc(C(=O)NC2CC2)c(-c2ccc(Cl)cc2)c1C#N`, the inhibition is -9.35%.
On to `CN(NS(=O)(=O)CS(C)(=O)=O)c1ncccc1[N+](=O)[O-]`, for which the inhibition is -4.72%.
Under `COc1cccc2c1c(NS(=O)(=O)c1cn(C)cn1)nn2C` stands -41.2%.
In the case of `O=C(NNC(=O)C1c2ccccc2Oc2ccccc21)c1cccc(F)c1`, the inhibition is -30.2%.
Under `CSc1nsc(SC)c1C(=O)Nc1cc(C(F)(F)F)cc(C(F)(F)F)c1` stands -44%; under `COc1ccc(OCCC(=O)NNC(=S)Nc2cc(Cl)ccc2Cl)cc1`, -22.8%; under `CCOC(=O)N1CCN(CC(O)COc2ccc(OC(F)(F)F)cc2)CC1` (stereo unspecified), -47.2%.
Regarding `CN(C)NC(=O)c1csnc1-c1c(Cl)cccc1Cl`, the inhibition is -20.2%.
As for `CCOC(=O)c1cc(C)nc(Sc2ccccc2NC(=O)Nc2ccc(Cl)cc2)c1C#N`, the figure is 34.3%; as for `O=C(Nc1ccc(C(F)(F)F)cc1)Nc1ccccc1C(=O)O`, -32.5%.
Consider `COc1ccc(Cc2nnc(SC)[nH]c2=O)cc1`, for which the inhibition was -41.8%.
Under `Cc1c(CC(=O)Oc2ccc([N+](=O)[O-])cc2)sc2ccc(Cl)cc12` stands 15.6%; under `COc1ccc(COCC(O)CN2CCC(C(N)=O)CC2)cc1` (stereo unspecified), -52.2%.
As for `O=C(Nc1ccccc1)N1CCN(Cc2ccccc2)CC1`, the inhibition is -18.5%.
As to `COc1cccc(NC(=S)NNC(=S)NC2CC3CCC2C3)c1` (stereo unspecified), the inhibition was 87.8% (active).
`COC(=O)c1sccc1-c1ccc(/C(C)=N/NC(N)=O)o1`: the inhibition was -53.5%.
Take `O=C1CCCCC(=O)c2ccccc2N1`: the inhibition was -36.9%.
As for `Cn1nc(-c2ccccc2)cc1N`, the figure is 12.5%; as for `COC(=O)c1ccc(/C=C2\C(=O)Nc3ccccc32)n1-c1ccc(F)cc1`, -9.26%; as for `Cc1c(C(=O)Nc2ccccc2)sc2cc(C(C)(C)C)sc12`, 4.35%.
Under `O=C(Nc1ccccc1C(F)(F)F)N1CCCC1c1cccnc1` (stereo unspecified) stands -8.11%; under `CC(C)(C)OC(=O)n1ccc2cc(Br)ccc21`, -51.3%; under `O=C(O)CC(CC(=O)Oc1ccccc1N1CCCCC1)c1ccccc1` (stereo unspecified), -24.8%.
Under `Cc1nc(-c2ccccn2)n2nnnc2c1Cl` stands -68.7%; under `CCOC(=O)/C(=N/Nc1ccccc1)C(C)=N`, -20%; under `CC(=O)Nc1cccc(-n2nnc(SCC(=O)c3cc(-c4ccccc4)no3)n2)c1`, -33.7%.
Turning to `NC(=O)c1ccc(-c2csnn2)cc1`, the inhibition is -4.63%.
As for `COc1ccccc1C1CCN(c2ccc([N+](=O)[O-])cn2)CC1`, the figure is 18%.
In the case of `N/C(CC(=O)Nc1ccc(F)c(Cl)c1)=N\O`, the inhibition was 8.11%.
As for `Cc1nnsc1C(=O)N/N=C/c1ccccc1Cl`, the figure is 26.6%; as for `Cc1ccc(OC(=O)c2nn(-c3ccccc3)nc2C)c([N+](=O)[O-])n1`, -75.6%.
Under `Nc1[nH]c(=O)nc2nc[nH]c12` stands 10.8%.
With `Cc1cc(Cl)ccc1NC(=S)NNC(=S)Nc1ccc(F)cc1`, the inhibition is 87.6% (active).
As for `CSc1sc(NC(=O)N2CCOCC2)c(-c2ccc(Cl)cc2)c1C#N`, the inhibition was 17.4%.
Under `CN([C@H]1CCN2CCc3ccccc3C2C1)S(C)(=O)=O` (stereo partly specified) stands -68.5%; under `Cc1cc(C(=O)NCCNS(=O)(=O)c2ccc(Cl)cc2)c(C)o1`, 2.68%; under `O=C(Cn1nnc2ccccc21)NCCSCc1ccco1`, 16.2%.
